Usually AC50 stands for the concentration giving half of the maximal activity seen.

SMILES strings stand for the structures. Active and inactive are the calls of the source. The calls were made as follows: active = hit-call score of the fitted dose curve at least 0.9, where 1 is the maximum; inactive = score below 0.9.

The values below come from PubChem BioAssay (EPA / NIEHS).

A short description of the test: ATG_Oct_MLP_CIS: Attagene CIS-FACTORIAL HepG2 Assay for human Octamer-Binding Transcription Factor (Oct) (AID 2282993). The settings on record: HepG2 Attagene cis-factorial Oct reporter, mRNA; actives raise or lower the signal. As for the experimental part: ATG_CIS is a cell-based, multiplexed-readout assay that uses HepG2, a human liver cell line, with measurements taken at 24 hours after chemical dosing in a 24-well plate.ATG_Oct_MLP_CIS is one of 52 assay component(s) measured or calculated from the ATG_CIS assay. It is designed to make measurements of mRNA induction, a form of inducible reporter, as detected with fluorescence intensity signals by Reverse transcription polymerase chain reaction (RT-PCR) and Capillary electrophoresis technology.Data from the assay component ATG_Oct_MLP_CIS was analyzed into 1 assay endpoint. This assay endpoint, ATG_Oct_MLP_CIS, was analyzed with bidirectional fitting relative to DMSO as the negative control and baseline of activity. Using a type of inducible reporter, measures of mRNA for gain or loss-of-signal activity can be used to understand the reporter gene at the transcription factor-level as they relate to the gene POU2F1. Furthermore, this assay endpoint can be referred to as a primary readout, because this assay has produced multiple assay endpoints where this one serves a reporter gene function. To generalize the intended target to other relatable targets, this assay endpoint is annotated to the dna binding intended target family, where the subfamily is POU domain protein.
Human liver HepG2 cells are transiently transfected with multiple reporter transcription units (MRTUs) in 6-well plates using FuGene 6 reagent (Roche; 3 ml FuGene/1 mg DNA). The MRTU constructs are regulated by a cis-regulating element (promoter). […] A major difference between the CIS and TRANS system is that in CIS activities of endogenous TFs are measured, whereas the TRANS assay evaluates changes in activities of exogenous, chimeric NR-Gal4 proteins. […] At the end of 24 hour incubation, total RNA was isolated using TriZol reagent (Invitrogen). The isolated RNA is then reverse-transcribed using oligo(dT) primer and Mo-MLV reverse transcriptase (Invitrogen) with DNAse I (Ambion) treatment for 30 min. The one-tenth of the produced cDNA was amplified by PCR using Taq DNA polymerase (Invitrogen) and two reporter sequence-specific primers. The PCR products were fluorescently labeled by primer extension with 6-arboxyfluorescein (6-FAM) 5'-labeled reporter sequence-specific primer (2 min at 95 C, 20 s at 68 C and 10 min at 72 C) and these products were digested with 5U of HpaI (New England Biolabs) for 2h at 37 C. The fragments were purified using Qiaquick PCR columns (Qiagen), analyzed on an ABI 3130xL genetic analyzer (Applied Biosystems) with peak positions identified by using a set of X-rhodamine (ROX)-labeled MapMarker1000 molecular weight standards (BioVentures). The raw capillary electrophoresis data was processed using Attagraph software (Attagene).
For `CCc1cc(Cc2cc(CC)c(N)c(CC)c2)cc(CC)c1N`, the concentration at half-maximal activity (AC50) was 41.9 µM (active).

With `NC(O)(C(F)(F)F)C(F)(F)F`, the compound was called inactive.

For the compound `CCOC(C=C(C)CCC=C(C)C)OCC`, the compound was classed as inactive.

Regarding `CCn1c2ccccc2c2ccccc21`, the AC50 was 100 µM (active).

For `CCCCCCCCn1sc(Cl)c(Cl)c1=O`, the call was inactive.

In the case of `COCCC(=O)OC`, the outcome was inactive.

As for `CCCCCCCC/C=C\CCCCCCCC(=O)N(C)CC(=O)O`, the outcome was inactive.

On to `CCCCCC/C=C/CCCCCCCC(=O)O`, for which the call was inactive.

In the case of `CC(C)OC(=O)COc1ccc(Cl)cc1Cl`, the outcome was inactive.

Take `O=C(Cl)C(F)(F)C(F)(F)C(F)(F)C(F)(F)C(F)(F)C(F)(F)F`: the outcome was inactive.

`N#Cc1ccccc1O`: the compound was classed as inactive.

Regarding `CCCCC(CC)COC(=O)c1ccc(N(C)C)cc1` (stereo not given), the compound was called inactive.

As to `CCN(CC)c1ccc(C=O)c(O)c1`, the call was inactive.

Turning to `CCc1ccc(C)nc1`, the compound was classed as inactive.

Consider `O=C(Cl)c1ccc(Cl)cc1Cl`, for which the call was inactive.

Take `OCC1CCCO1` (stereo not given): the outcome was inactive.

For `Cc1cc(O)c(C(C)(C)C)cc1C(C)(C)C`, the compound was called inactive.

In the case of `CCC(=O)OC(C)c1ccccc1` (stereo not given), the compound was classed as inactive.

As for `O=C=Nc1cccc2c(N=C=O)cccc12`, the compound was classed as inactive.

As to `O=S(=O)(O)c1ccc(Cl)cc1`, the call was inactive.

For `CCCCCCCCCCCCCC[P+](CCCC)(CCCC)CCCC`, the AC50 is 0.903 µM (active).

As for `CCCCCCCCCc1ccc(OCCO)cc1`, the result was inactive.

In the case of `Cc1cc(=O)[nH]c(C(C)C)n1`, the compound was classed as inactive.

For the compound `FC(F)(F)C(F)(F)C(F)(F)CC1CO1` (stereo not given), the result was inactive.

As for `CNS(=O)(=O)C(F)(F)C(F)(F)C(F)(F)C(F)(F)C(F)(F)C(F)(F)C(F)(F)C(F)(F)F`, the outcome was inactive.

Regarding `CCOC(=O)CC(=O)C(F)(F)C(F)(F)F`, the compound was classed as inactive.

`O=C(c1ccccc1)c1ccc(O)cc1O`: the result was inactive.

Take `CCOC(OCC)OCC`: the compound was called inactive.

On to `C[Si](C)O[Si](C)C`, for which the compound was classed as inactive.

As to `CCC(C)CO` (stereo not given), the call was inactive.

For the compound `O=C(O)C(F)(F)OC(F)(F)C(F)(F)OC(F)(F)C(F)(F)OC(F)(F)F`, the compound was called inactive.

In the case of `F[Si-2](F)(F)(F)(F)F`, the compound was classed as inactive.

Regarding `NC(=O)C(F)(F)C(F)(F)C(F)(F)C(F)(F)C(N)=O`, the call was inactive.

Regarding `CSc1ccc(Cl)cc1`, the outcome was inactive.

Turning to `CCOC(=O)CCC(C)=O`, the compound was classed as inactive.

Regarding `CCN=c1cc2oc3cc(NCC)c(C)cc3c(-c3ccccc3C(=O)OCC)c-2cc1C`, the AC50 is 7.4 µM (active).

In the case of `NCC(F)(F)C(F)(F)C(F)(F)C(F)(F)C(F)(F)C(F)(F)C(F)(F)C(F)(F)F`, the compound was called inactive.

Turning to `O=C(F)C1(F)C(F)(F)C(F)(F)C(F)(F)C(F)(F)C1(F)F`, the outcome was inactive.

Take `Brc1nc2ccccc2s1`: the call was inactive.

Consider `COc1ccccc1C=O`, for which the compound was classed as inactive.
